12-hLO inh: blocks human 12-lipoxygenase activity; P18054; purified 12-hLO, xylenol orange hydroperoxide absorbance; Potency, µM (highest dose often 57.1 µM), for the others: at the highest dose activity change, negative = inhibition, most hits filed as inhibitors; 150,000 tested, 0.12% active; AID 1452; active = well fitted inhibition curve with a large enough effect; inconclusive = small, poorly fitted or top-dose-only effect; also: potency is read from the fitted curve at half-maximal effect; % is scaled to controls: 0 for no effect and ±100 for the full control effect; nearly all actives have a fitted effect of over 55% in size
Target sequence (P18054 whole entry, looked up): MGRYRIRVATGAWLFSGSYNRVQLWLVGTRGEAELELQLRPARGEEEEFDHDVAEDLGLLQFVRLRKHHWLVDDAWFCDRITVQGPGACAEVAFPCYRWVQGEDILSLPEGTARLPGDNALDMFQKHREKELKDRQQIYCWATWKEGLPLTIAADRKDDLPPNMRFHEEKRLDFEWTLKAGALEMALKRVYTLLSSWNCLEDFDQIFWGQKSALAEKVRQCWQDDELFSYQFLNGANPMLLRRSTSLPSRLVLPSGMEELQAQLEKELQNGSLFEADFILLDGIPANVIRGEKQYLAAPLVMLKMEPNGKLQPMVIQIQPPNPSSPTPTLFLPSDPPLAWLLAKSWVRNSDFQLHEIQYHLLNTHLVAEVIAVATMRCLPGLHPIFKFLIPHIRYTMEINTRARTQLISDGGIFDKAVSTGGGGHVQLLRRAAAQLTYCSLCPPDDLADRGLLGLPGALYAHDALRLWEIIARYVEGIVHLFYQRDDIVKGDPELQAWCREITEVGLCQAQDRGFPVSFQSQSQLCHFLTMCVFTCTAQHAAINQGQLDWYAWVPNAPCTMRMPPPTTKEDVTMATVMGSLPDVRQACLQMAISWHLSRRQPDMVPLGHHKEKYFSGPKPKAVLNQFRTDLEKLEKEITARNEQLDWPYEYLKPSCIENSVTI
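Xylenol orange chromogenic assay: hydroperoxide from 12hLO oxidises Fe(II), giving red-shifted Fe(III)-XO absorbance. Conditions: 150 nM enzyme, 40 uM arachidonic acid, 25 mM Hepes pH 7.0, 0.01% Triton X-100, 30 min, room temperature.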
HPGD block: inhibitors of human 15-hydroxyprostaglandin dehydrogenase (HPGD) | purified HPGD, NADH fluorescence kinetic, PGE2 substrate | 150,000 tested, 4.3% active | Potency, µM, inactives show at the highest dose activity change, negative = inhibition, most hits filed as inhibitors | P15428; also: potency is read from the fitted curve at half-maximal effect; % is scaled to controls: 0 for no effect and ±100 for the full control effect
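NADH formation kinetics: reaction with 30 uM PGE2 and 1 mM NAD+ (final), 20 nM enzyme, Tris-HCl pH 8 with Tween 20, after 15 min compound preincubation at room temperature. Fluorescence change, last versus first of five reads.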
LMNA splice mod: LMNA splicing modulation; Potency, µM (doses to about 46.1 µM), without a hit: at the top dose ratio change, negative = inhibition, most hits filed as inhibitors; AID 1487; HeLa LMNA splicing GFP/RFP minigene ratio, 48 h; 200,000 tested, 0.01% active; active = well fitted inhibition curve with a large enough effect in the signal ratio, with a control signal flat, not every such curve was filed as active; inconclusive = small, poorly fitted or top-dose-only effect, or effect the other way, or a change in a side signal; the % refers to the signal ratio; also: potency is read from the fitted curve at half-maximal effect; % is scaled to controls: 0 for no effect and ±100 for the full control effect
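Read-out is the ratio of GFP to DsRed2 object intensity, acquired by 488 nm laser-scanning cytometry on HeLa lamin A-EGFP minigene reporter cells. Compound incubation 48 hrs at 37 °C in Opti-MEM with 2% FBS; DMSO 0.5% final.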
ALDH1A1 inh-1: inhibitors of human aldehyde dehydrogenase 1A1; Purified ALDH1A1, NADH fluorescence, propionaldehyde substrate; Potency, µM (titrated, usually from 75.3 µM), for inactives: at the highest dose activity, negative = inhibition, hits mostly inhibitors; 220,000 tested, 7.3% active; AID 1030;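 also: potency is read from the fitted curve at half-maximal effect; plate controls were no enzyme wells and a reference inhibitor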
PNC assembly inh: inhibitors of perinucleolar compartment assembly | PC3M PTB-GFP, PNC prevalence imaging, 16 h; active compounds read low | activity change (PNC), negative = inhibition, % at 10 µM | 140,000 tested, 3.1% active | AID 2417;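 active = readout at or below -70, meaning at least 70% loss of cells showing the perinucleolar compartment, a nuclear body marking cancer cells; inconclusive = readout between -30 and a set limit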;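 also: plate controls were DMSO wells for no effect and camptothecin positive control wells for full effect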
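Read-out is percentage of cells bearing a perinucleolar compartment, from automated 20x imaging of fixed, Hoechst-stained PC3M PTB-GFP cells. Cells were seeded 4 h, then exposed 16 h to compound (23 nl of library stock) in duplicate plates.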
ALDH1A1 inh-2: Confirms inhibition of human ALDH1A1 with counterscreen; shares compounds with ALDH1A1 inh-1; purified ALDH1A1, NADH fluorescence, propionaldehyde/NAD+; Potency, µM (series often up to 57.1 µM), for inactives: at the top dose activity change, negative = inhibition, most hits filed as inhibitors; 90 tested, 90% active; AID 493210; calls by dose curve
* marks the source's active call; other numbers are inactive results; ? = inconclusive; . = no result given; [ ] = dose if it differs, or a comment. Hits are enriched below; roughly 10% of the tested compounds scored in any of these assays. Unless noted, calls follow the shape of the dose curve; as a rule, active = well fitted inhibition curve with a large enough effect (not every such curve was filed as active); inconclusive = small, poorly fitted or top-dose-only effect, or another doubt; inactive = no such curve, though single readings can be large or run the other way.

SMILES	12-hLO inh	HPGD block	LMNA splice mod	ALDH1A1 inh-1	PNC assembly inh	ALDH1A1 inh-2
N#CCCn1cc(C(=O)Nc2ccccc2Br)c(-c2cc3ccccc3o2)n1	-8%	?	-22%	-4%	5	.
CC1(C)CC(=O)CC(C2(O)C(=O)N(Cc3ccccc3)c3ccccc32)O1 (stereo unspecified)	0%	-23%	-6%	0.063µM*	?	0.32µM*
C=CCC1(O)CC(c2ccco2)NC(c2ccco2)C1CCC (stereo unspecified)	-3%	-5%	-3%	?	54	.
CC(=O)NC1C(=O)N(CC(C)C)c2ccccc21 (stereo unspecified)	11%	-8%	9%	0.04µM*	-29	1µM*
CCOC(=O)N1CCN(Cc2nc3c(c(=O)n(C)c(=O)n3C)n2CCCc2ccccc2)CC1	-5%	3%	4%	0.63µM*	2	0.63µM*
COc1cccc(O)c1O	?	16µM*	?	0.45µM*	.	1.6µM*
CCOC(=O)N1CCN(Cc2nc3c(c(=O)n(C)c(=O)n3C)n2Cc2ccccc2C)CC1	-5%	-9%	11%	0.25µM*	-17	0.35µM*
CCOC(=O)N1CCN(Cc2nc3c(c(=O)n(C)c(=O)n3C)n2CCC(C)C)CC1	4%	-16%	-2%	0.22µM*	?	0.18µM*
CCCN1C(=O)c2ccc(C(=O)NC3CCCCC3)cc2C1=O	0%	4%	0%	?	?	0.35µM*
COC(=O)c1sccc1NC(=O)CSc1nnnn1-c1ccccc1C	-9%	?	?	0.56µM*	25	0.79µM*
COc1ccc(-c2oc3c(CC=C(C)C)c(O[C@H]4OC(CO)C(O)C(O)C4O)cc(O)c3c(=O)c2O[C@@H]2OC(C)C(O)C(O)C2O)cc1 (stereo partly specified)	-4%	-7%	.	5%	.	.
COC(=O)c1ccc(Oc2nc3c(c(=O)n(C)c(=O)n3C)n2CCC(C)C)cc1	4%	-18%	13%	0.045µM*	38	0.1µM*
COc1ccc(C)cc1NC(=O)CN1CCN(S(=O)(=O)c2ccc(Cl)cc2)CC1	-6%	-10%	19%	0.32µM*	-15	0.14µM*
O=C(Nc1cccc(Cl)c1)c1ccc2c(=O)n3c(nc2c1)CCCCC3	-1%	-20%	?	?	18	.
Nc1nc(SCC(=O)Nc2ccccc2)[nH]c(=O)c1-c1ccccc1	1%	1%	-7%	-2%	1	.
O=c1c2ccccc2c(C=NCCO)c(O)n1-c1ccccc1	0%	-12%	-5%	-14%	15	.
O=C(O)c1ccc(S(=O)(=O)c2ccc3c(c2)C(=O)N(Cc2ccco2)C3=O)cc1	1%	-19%	1%	?	58	.
CC(=O)Nc1cccc(C(=O)N/N=C/c2ccc(F)cc2)c1	-2%	-15%	-18%	4%	15	.
CCCNC(=O)NC(=O)CN1C(=O)NC(C)(c2ccc(C)cc2)C1=O (stereo unspecified)	-3%	-14%	8%	0%	19	.
CN(C)CN1C(=O)S/C(=C2/C(=O)N(CN(C)C)c3ccccc32)C1=O	3%[11.4 µM]	0%	.	-2%[13.5 µM]	.	.
CCC(C)(C)n1nnnc1C(c1ccc2ncccc2c1)N1CCCC(C)C1 (stereo unspecified)	-3%	-12%	-1%	-1%	161	.
COc1cc(C(=O)Nc2ccc(S(=O)(=O)Nc3cc(C)nc(C)n3)cc2)cc(OC)c1OC	.	.	-5%[46 µM]	?	.	.
CC1=C(C(=O)OCc2ccccc2)C(/C=C/c2ccccc2)NC(=S)N1 (stereo unspecified)	?	-28%	-18%	0.2µM*	14	0.2µM*
Cc1ccc(Sc2nc3c(c(=O)[nH]c(=O)n3C)n2CCc2ccccc2)cc1	1%	-14%	2%	0.63µM*	38	0.89µM*
CCOc1cccc(CNc2ccc(O)cc2)c1OCc1ccc(Cl)cc1	9%	-19%	2%	2.2µM*	6	.
SMILES	12-hLO inh	HPGD block	LMNA splice mod	ALDH1A1 inh-1	PNC assembly inh	ALDH1A1 inh-2
CC(C)CC(=O)N1CCN(Cc2ccc3c(c2)OCO3)CC1	-1%	-8%	-19%	?	14	.
O=C(O)c1ccc(COc2c(F)c(F)c(F)c(F)c2F)o1	-4%	-15%	-11%	8%	-100*	.
COCCn1c(=O)[nH]c(=O)c2c1nc(-c1cc(Br)c3c(c1)OCO3)n2Cc1ccccc1	.	.	-9%[46 µM]	0.11µM*	.	0.079µM*
COc1ccc(OC)c(-n2nnnc2SCC(=O)Nc2ccc3c(c2)OCCO3)c1	-3%	.	10%	0.063µM*	22	0.1µM*
CC(C)CN1C(=O)c2ccc(C(=O)Nc3nccs3)cc2C1=O	-1%	-19%	3%	0.45µM*	?	0.32µM*
CC[C@H](C)[C@H](NC(=O)OCC1c2ccccc2-c2ccccc21)C(=O)O	-1%	-3%	.	0.45µM*	.	1µM*
CCOc1ncccc1C(=O)Oc1ccc2c(c1)OCO2	3%	-4%	?	3%	4	.
COCCn1c(=O)c(-c2ccc(OC)cc2)nc2cnc(Oc3ccccc3)nc21	1%	?	.	?	.	.
Cc1cccc(C(OC(=O)c2ccco2)C(=O)NCc2ccccc2)n1 (stereo unspecified)	-3%	-13%	-10%	-9%	?	.
Nc1nonc1C(=O)N1CCCC1	.	.	-1%[46 µM]	-4%	.	.
Nn1cc(-c2ccccc2)nc1SCC(=O)NCC(F)(F)F	.	.	.	3%	.	.

Compound activity from PubChem BioAssay.
